Over roughly 59,000 sequences, the read-out has its median near -0.00055; the lowest 2% begin near -2. The entries come from a sample that favours the lowest values as a whole.

This assay can be described thus: Identification of proteins required for the processing of the EWS-FLI1 nascent transcript.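 Further: robust z of luciferase light less the median z of siRNAs with the same seed.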 Conditions: TC32 Ewing sarcoma NR0B1-luc vs CMV-luc (EWS-FLI1 target promoter against control promoter), 48 h; screened at 20 nM (by protocol). In a few lines: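 TC32 Ewing sarcoma cells carrying NR0B1-promoter or CMV-promoter luciferase reporters were reverse-transfected with single siRNAs at 20 nM, three per gene genome-wide. Luminescence was read after 48 h and normalized to non-targeting controls.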
With UACGCGGGCAAACUUCUCC against LRRC14, the seed-corrected z-score is 0.0562.

For the sequence UUCCAGUAUGCUGAUUUCC against SLC8B1, the seed-corrected z-score was -2.95.

Sequence UUGGGUUUCGGACCUCUCU against CBX7 displayed a seed-corrected z-score of 0.219.

The sequence AAUUUGUUCACGUAAACUU against POU3F2 yielded a seed-corrected z-score of 0.623.

For UAUUUCCAUCGGAUGAUGC against GJD3, the seed-corrected z-score was -0.0376.

Regarding UAAAGGUUGAGAAACUUGA against PRPF38A, the seed-corrected z-score was -2.42.

With AUUGCUACUGAUAUAAGCC against DICER1, the seed-corrected z-score is -0.452.

As for UUUGAUAACAGUUCACUGG against PLAG1, the seed-corrected z-score came out at 1.2.

Turning to AUGGGUCAGAGAGGCAAGG against EXOSC5, the seed-corrected z-score was -2.07.

For UGGGCUUGUAGAAGUGUCU against DGAT1, the seed-corrected z-score turned out to be -0.22.

In turn, UUGUUUGCAGGAAGGGAGG against LOC643770 displayed a seed-corrected z-score of -0.34.

In turn, AGGAGACUCAGCUUGAUCC against SPATA45 gave a seed-corrected z-score of -2.01.

Regarding UCUCUUGAGAGCGCGGUUG against RGS8, the seed-corrected z-score was 1.31.

In the case of UGGUUUUAGAGGAAUAGGG against SLC51A, the seed-corrected z-score is -0.953.

As for AUAGGUGUCCUUCAGGUCC against MYL5, the seed-corrected z-score is -0.00285.

Sequence UACAUAGUAAACUCGCCCG against ITCH came in with a seed-corrected z-score of 0.22.

UUCAUGUCCACGUUGACCA against PLCD3 gave a seed-corrected z-score of -0.387.

The sequence “AUAGCUUCCACUUUAGCGG against KDM5A” returned a seed-corrected z-score of -3.29.

AAAGUGAACAUCGGGUCCC against LILRA4 returned a seed-corrected z-score of -0.351.

UAUUGAUCUGCCGAGGAGC against CYFIP1 had a seed-corrected z-score of -0.5.

UUACUAGCUCCGGUGGCAC against KCNK4: the seed-corrected z-score was -0.0516.

For the sequence UCAGAGACCAGCUGUUUCU against IGSF23, the seed-corrected z-score was -0.0662.

Turning to UCGUUGCUCAGCAUCAAUC against SBNO1, the seed-corrected z-score was -0.827.

UUCGUGUUUUGAAUCUUGG against B4GALT2 returned a seed-corrected z-score of 1.23.

Consider AACAUAGCUAAAGUUGUUG against SLC16A5, for which the seed-corrected z-score is -3.24.

On to UACACUAGCAUUGCACUCC against ARHGEF19, for which the seed-corrected z-score amounted to 0.989.

UUCUGGAUGUGGUAGGGCC against ACSBG1 registered a seed-corrected z-score of 0.963.

For UUUGAUUCCAUGUAGCUGU against MTCP1, the seed-corrected z-score is 0.871.

AUAUCAAUGAUUGAGAGGU against OR4F15 yielded a seed-corrected z-score of 0.359.

In turn, UCUGUUUUCAGGUCUUCCA against PMM1 gave a seed-corrected z-score of 0.485.

As to AGAGAAUAAAGAGCUGGAC against TMEM79, the seed-corrected z-score came out at 0.267.

AUUUCCUUGAUUGUCAUCC against SERPINB7 returned a seed-corrected z-score of -2.22.

As for UGCUUUGUCGUAAUCUUCC against UNC45A, the seed-corrected z-score is -0.29.

UUAGAUUUCUCCCUCGGUG against ZNF136 yielded a seed-corrected z-score of -0.576.

With UCAUGUAAUCUAGCGAUCG against ENTHD1, the seed-corrected z-score came to 0.768.

Sequence UUGCUUUCCACAACGAGAU against CHL1-AS2 came in with a seed-corrected z-score of -0.29.

On to AGAUCAAUUAGUAAUCCUC against CHM, for which the seed-corrected z-score is -0.298.

UCCGUGCACAUCUUAUAGG against HMG20B: the seed-corrected z-score is 0.0817.

Regarding UAAUCUGCAAGUCAAGUCU against LYSMD2, the seed-corrected z-score was -1.06.

UAAUGUACAUCUCUCGUCC against CNGA1 showed a seed-corrected z-score of -2.2.

With UGUGGUAUUUAGUUGUUCG against PRMT2, the seed-corrected z-score was -0.735.

The sequence UUUAUUAUGAUCUUCCGAG against PIP registered a seed-corrected z-score of 0.162.

In the case of UUUGUUUCUACCAUUCCCA against PPIL1, the seed-corrected z-score is -2.34.

The sequence UGUUUUACCAACAGCACCA against CDC42 yielded a seed-corrected z-score of -1.21.

Turning to UUUCCCAUCAGGGUUAAGC against OR2A12, the seed-corrected z-score was -0.365.

In turn, AAUAGAUUCAACAAGGGUG against BCL10 came in with a seed-corrected z-score of 1.13.

For UACGAUAUCAGCAUUGCAG against CNOT6, the seed-corrected z-score worked out at 0.29.

With UAACGUAUAGCUACAACUC against MED23, the seed-corrected z-score was 0.49.

UCAUCAUCUAAUAAAGUCC against MRO came in with a seed-corrected z-score of -3.11.

Sequence UUCGUCCUUAUGCUCUUUC against HOXA7 yielded a seed-corrected z-score of 0.383.

Consider AAUGUUGUGAUUAAGUAAG against DFNB59, for which the seed-corrected z-score was -2.62.

Regarding AACGAAACAAACUUGGUCC against NGEF, the seed-corrected z-score is 0.943.

In the case of UGAUGCACCAUCACAGUCU against SUSD6, the seed-corrected z-score is 0.212.

In turn, UCAGGUUGAUGAAAUGGGC against PRDM15 returned a seed-corrected z-score of -0.519.

In turn, UUCCAGACCAUGAGAUGCC against PIGO yielded a seed-corrected z-score of -0.121.

Sequence AUCUCUUCCACUUCCGAGG against SMARCB1 displayed a seed-corrected z-score of -2.19.

As for UUCCCAUUGAUACUCAUGG against LECT1, the seed-corrected z-score is -0.035.

UACUUAACCGGGAAGCUAC against NUMB: the seed-corrected z-score is -0.172.

With UACUCGUACACUUCCAUGC against THBS3, the seed-corrected z-score was 1.22.

Regarding UUUAAGGGUAUUACGAGUG against GGPS1, the seed-corrected z-score turned out to be 0.153.

With UUACGGUACUUGGUCUCGC against NRAP, the seed-corrected z-score came to -1.11.

The sequence ACCUCUUCAACAUCUAACC against GEMIN4 had a seed-corrected z-score of 0.118.

The sequence UUCUGCACUCGAGUAAAGG against MAD2L1 came in with a seed-corrected z-score of 0.536.

Sequence AUGCUAGUCAAAAGAAUCG against FBXO40 yielded a seed-corrected z-score of 0.266.

In turn, UGGGAUAUCACCAACGACG against CCDC168 yielded a seed-corrected z-score of -0.371.

UCAUGUAUUGCUGGGUGGG against LETMD1 displayed a seed-corrected z-score of -2.04.

AGUAGAUACAGCUUCUUUC against CCDC50: the seed-corrected z-score is -0.915.

In turn, ACCGUGCCCAGCAUACAUC against LOC541473 came in with a seed-corrected z-score of -4.77.

For UAUCCUUCAACCAUUCUGG against DYX1C1, the seed-corrected z-score was 0.0057.

The sequence UUUCGGAAAUCUAGGCUGG against KANSL1 showed a seed-corrected z-score of 1.62.

Turning to UUAUCUGUGAGAGCAAUUA against LOC728752, the seed-corrected z-score was -1.23.

The sequence UGUUGUCGCAGUGAGGAGC against KIAA0141 gave a seed-corrected z-score of -2.

In turn, UGCUCGAAAACAACCUUCU against TPI1 had a seed-corrected z-score of 0.853.

Take UUUGUUACAAGCACCUACU against LOC730179: the seed-corrected z-score was 0.536.

UGAGUCAAAUGUUCUUUGG against KLF16: the seed-corrected z-score was 0.422.

For the sequence UUACCUAUCCCUGAGACAC against MICAL2, the seed-corrected z-score was determined as 0.383.

In turn, AUACAUCCGAUUAAGAGGC against SERINC5 yielded a seed-corrected z-score of -2.74.

As to AGACGAUCAAGCUCUGGUG against CYB5R4, the seed-corrected z-score is -0.548.

For the sequence UAAUCGUUGGGAUCCAGUC against PCDHA13, the seed-corrected z-score was 0.188.

Regarding UCAGCUAACAAAGAGUCGC against STAG3, the seed-corrected z-score amounted to 0.617.

Take UUUAGGUAAAUGAACUCUC against ANGPTL2: the seed-corrected z-score was 0.169.

As for AAUCAUGCCCUUUUUGUGG against FPR2, the seed-corrected z-score was -2.

Consider AAGUGGAACACUCAAGUCC against ZNF471, for which the seed-corrected z-score was -1.03.

With AAUGGAUUCAGUUACUUGC against TACSTD2, the seed-corrected z-score was -0.0397.

Turning to UCUAUUACUUUCACAAUGC against KDM6A, the seed-corrected z-score amounted to -0.344.

These data come from PubChem BioAssay AID1159506 (National Center for Advancing Translational Sciences (NCATS), 2015).
